Rows were chosen to be rich in hits. Some 7.8% of all compounds tested hit in one or more screens of this group.
HCV inh: blocks hepatitis C virus; Huh7.5.1 HCVcc-Cre infection, luciferase reporter, 44 h; Potency, µM (top dose mostly 41.8 µM), without a hit: at the top dose activity change, negative = inhibition, most hits filed as inhibitors; 340,000 tested, 3.4% active; active = well fitted inhibition curve with a large enough effect; inconclusive = small, poorly fitted or top-dose-only effect, or another doubt; inactive = no such curve, though single readings can be large or run the other way; also: potency is read from the fitted curve at half-maximal effect
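Infectious HCV cell culture screen: compound-treated cells (1,000/well, pre-plated 4 h) are infected with HCVcc-Cre at roughly 0.5 moi and grown 44 h. Infection is quantified by luciferase signal after 15 min substrate incubation at room temperature.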
Vaccinia mCherry: inhibitors of vaccinia virus infection (mCherry reporter signal); 310,000 tested, 0.63% active; Vaccinia virus mCherry reporter infection, fluorescence; Potency, µM (top dose mostly 36.5 µM), inactives show at the highest dose activity change, negative = inhibition, hits mostly inhibitors; calls by dose curve; tested in A549 cells; also: potency is read from the fitted curve at half-maximal effect; nearly all actives have a fitted effect of over 35% in size
HCMV antiviral: inhibitors of human cytomegalovirus. HFF cells, HCMV-luciferase reporter, 72 h; stronger effect = lower value. activity change, negative = inhibition, % at 57.5 µM. 410,000 tested, 4.5% active; in the data active = activity change below about -60%; inconclusive = no clear call, values can overlap the other calls; inactive = above about -39%
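After 16 h attachment at 37C, HFF cells received test compound and HCMV-luciferase (1 PFU/cell); reporter luminescence read 72 h later, data normalized against buffer-only and known inhibitor Salinomycin.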
Lassa entry inh: blocks Lassa virus binding to or entry into cells; Lassa virus pseudotype entry inhibition, cell reporter; 300,000 tested, 1.2% active; Potency, µM (highest dose often 37.9 µM), for inactives: top-dose activity change, negative = inhibition, actives largely listed as inhibitors; AID 540256; calls by dose curve; tested in HEK293 cells; also: potency is read from the fitted curve at half-maximal effect; nearly all actives have a fitted effect of over 50% in size
Marburg entry inh: blocks Marburg virus binding to or entry into cells | Marburg virus pseudotyped entry inhibition, cell reporter | Potency, µM (titrated, usually from 37.8 µM), without a hit: at the top dose activity change, negative = inhibition, most hits filed as inhibitors | 300,000 tested, 1.8% active | AID 540276; calls by dose curve; tested in HEK293 cells; also: potency is read from the fitted curve at half-maximal effect
Vaccinia Venus: inhibitors of vaccinia virus (Venus reporter). Vaccinia virus Venus reporter expression, fluorescence. Potency, µM (titrated, usually from 36.5 µM), for inactives: at the top dose activity change, negative = inhibition, actives largely listed as inhibitors. 330,000 tested, 0.46% active; calls by dose curve; tested in A549 cells; also: potency is read from the fitted curve at half-maximal effect; nearly all actives have a fitted effect of over 30% in size
Numbers without * were called inactive; i = inactive; ? = inconclusive; . = no result shown; [ ] = dose if it differs, or a comment. % is scaled to controls: 0 for no effect and ±100 for the full control effect.

SMILES	HCV inh	Vaccinia mCherry	HCMV antiviral	Lassa entry inh	Marburg entry inh	Vaccinia Venus
Cc1ccc2nc(-c3ccc(C)o3)c(Nc3ccc(F)cc3)n2c1	.	-14%	.	.	.	-14%
CCN1/C(=C\C=C(C(C)=O)C(C)=O)Sc2ccccc21	-21%	-22%	23	-20%[46.1 µM]	-2%[46.1 µM]	-1%
O=C(Nc1ccc2nc(-c3ccccc3)oc2c1)c1ccco1	10µM*	-19%	-11	12%	-31%[46.1 µM]	-4%
O=C(CSc1nc2ccccc2c(=O)n1CCCN1CCOCC1)c1c[nH]c2ccccc12	14µM*	-17%	?	?	?	-16%
Cc1ccc(NC(=O)Cn2c(=O)ccc3cc(S(=O)(=O)N4CCC(C)CC4)ccc32)cc1C	.	-19%	11	1%[46.1 µM]	.	-28%
CCCNC(=O)CCn1nc(-c2ccc(Cl)cc2)c2ccccc2c1=O	-12%	0%	-24	4%	?	-7%
COc1ccc(NC(=S)NC(NC(=O)CF)C(Cl)(Cl)Cl)cc1[N+](=O)[O-] (stereo not given)	-20%	i	10	.	.	-20%
COc1ccc(OC)c(-c2csc(NC(=O)C3CSC4(C)CCC(=O)N34)n2)c1 (stereo not given)	3.2µM*	-25%	0	?	?	?
COc1cc(-c2cnc3c(NC=O)cc(-c4ccc(C)cc4)cn23)cc(OC)c1OC	.	?	-76*	.	.	?
CN1CCN(S(=O)(=O)c2cccc(C(=O)Nc3ccccc3N3CCCC3)c2)CC1	-3%	-18%	1	-15%	-20%	-4%
CCOC(=O)/C(=N\Nc1ncnc2ccccc12)c1ccc(C)cc1	0%	-12%	150	1.1µM*	?	2%
C=C1C(=O)O[C@@H]2[C@H]3O[C@]3(C)CC/C=C(\C)CC[C@@H]12	-11%	i	-12	.	22µM*	-13%
N#Cc1ccc(NC(=O)COCc2cc(-c3ccc4c(c3)OCO4)on2)cc1	.	-8%	9	14%[46.1 µM]	.	-11%
CCOc1ccc(N(C)C(=O)C2CCN(S(=O)(=O)c3c(C)noc3/C=C/c3ccc(C)cc3)CC2)cc1	.	-12%[7.34 µM]	96	8%[46.1 µM]	.	-5%[7.34 µM]
Cc1cn2c(=O)cc(COC(=O)c3ccc(NC(=O)c4ccc(C(C)(C)C)cc4)cc3)nc2s1	.	-6%	7	?	.	-9%
CCOC(=O)/C(C#N)=C/c1cc(C)n(-c2ccccc2)c1C	32µM*	-15%	?	?	?	-5%
CC(=O)c1ccc(N2CCN(C(=O)Cn3ncc4c3-c3ccccc3OC4)CC2)cc1	.	i	-15	.	1%[46.1 µM]	-7%
O=c1c2ccccc2nc(/C=C/c2ccccc2)n1-c1ccccc1O	-28%	-9%	-95*	?	?	-12%
Cc1ccc(S(=O)(=O)c2nc(-c3ccco3)oc2SCc2ccc(F)cc2)cc1	.	-23%	-23	-29%[46.1 µM]	-1%[46.1 µM]	-18%
CC(=O)Nc1ccc(NC(=O)COC(=O)/C(=C/c2ccccc2)n2nnnc2C)cc1	-14%	?	37	?	?	-28%
CCOc1ccc(C(=O)N/N=C/c2ccc(SC)cc2)cc1	10%	i	-33	2.8µM*	7%	-15%
COc1cc(Cl)c(NS(=O)(=O)c2ccc3c(c2)CC(C)N3C(=O)C2CCC2)c(OC)c1 (stereo not given)	.	-18%[7.34 µM]	-86*	?	.	-20%[7.34 µM]
CN(C)c1ccc(/C=C/c2sc3ccccc3[n+]2Cc2ccccc2)cc1	.	17%	.	.	.	-7%
Cc1ccc2oc(C(Cl)(Cl)Cl)cc(=O)c2c1	?	11µM*	-89*	-27%	12µM*	?
C=CCN1C[C@H](C)N(C(c2ccc(C(=O)N(CC)CC)cc2)c2cccc(OC)c2)CC1C (stereo not given in full)	.	.	-65*	.	.	.
SMILES	HCV inh	Vaccinia mCherry	HCMV antiviral	Lassa entry inh	Marburg entry inh	Vaccinia Venus
CCOc1ccc(NS(=O)(=O)c2ccc(NC(=O)C3CCCO3)cc2)cc1 (stereo not given)	?	.	3	8.9µM*	-23%	-27%
CCOc1ccc(Cn2c(=O)sc3ccccc32)cc1OC	10µM*	.	?	.	.	.
O=c1[nH]c(SCc2ccccc2[N+](=O)[O-])nc2nc[nH]c12	-13%	i	?	.	.	-12%
Cc1cc(C)n(CC(=O)N2CCC(n3c(C(C)C)nc4cccnc43)CC2)n1	.	0%	.	.	.	17%
Cc1onc(-c2c(F)cccc2Cl)c1C(=O)Nc1sc2c(c1C(N)=O)CCC2	?	.	-74*	-28%	?	.
CCOc1ccc(S(=O)(=O)N2CCCCC2)cc1NC(=O)Cc1ccccc1	-7%	.	-38	.	.	.
COc1ccc(C(CNC(=O)c2cc3c(s2)CCC(C)C3)N2CCCC2)cc1 (stereo not given)	10µM*	.	?	.	.	.
c1ccc2c(c1)[nH]c1cnccc12	?	3%	-30	17%	-33%	-7%
CCOCCCn1c(SCC(=O)Nc2ccccc2)nc2ccccc2c1=O	-7%	-22%	-38	?	-20%	?
CCOc1ccc(NC(=O)C2CCN(c3nnc(-n4c(C)ccc4C)s3)CC2)cc1	.	-6%	-30	4%[46.1 µM]	-2%[46.1 µM]	-13%
O=C(Nc1ccc2oc(Cc3ccc(Cl)cc3)nc2c1)c1cccnc1	?	-28%	?	?	?	?
CC12CCC(=O)C=C1CCC1C2CCC2(C)C(O)(C(=O)CO)CCC12O (stereo not given)	24%	-13%	-65*	-12%	-28%	-9%
CC(C)c1ccc(NC(=O)CSc2nc3ccccc3nc2Cc2ccccc2)cc1	.	-4%	-12	29%[46.1 µM]	.	-16%
CC1CCc2[nH]c3ccc(C(=O)O)cc3c2C1 (stereo not given)	9%	.	-36	.	.	.
OCCN1CCN(c2nc(-c3ccccc3)c3cc(Br)ccc3n2)CC1	-13%	?	-62*	?	?	-10%
CC1(C)Cc2c(c(N3CCCC3)nc3sc4c(N5CCNCC5)ncnc4c23)CO1	14µM*	.	.	.	.	.
O=[N+]([O-])c1ccc(Nc2ccccc2O)c2nonc12	-7%	.	-61*	.	.	.
COC(=O)C1=C(c2ccc(OCc3ccccc3)cc2)C[C@@H]2CC[C@H]1N2C(=O)NCc1ccc(OC)c(OC)c1	10µM*	?	-61*	.	.	?
CCOC(=O)c1[nH]c(C)c(C(=O)Nc2ccc3c(c2)OCCO3)c1C	?	i	-74*	-3%	22%	-14%
COC(=O)c1ccc(Oc2nc(Nc3ccccc3)nc(N(C)C)n2)cc1	11µM*	.	-15	-3%	-19%	.
COc1ccc(NS(=O)(=O)c2ccc3c(c2)CC(C)N3C(=O)C2CCC2)cc1OC (stereo not given)	.	-24%	-78*	?	.	-25%
CC1(C)CN2C(c3ccc(Cl)cc3)N2C1 (stereo not given)	7%	-9%	-75*	-1%	12%	-3%
Cc1nn(-c2ccc(F)cc2)c(C)c1CNC(=O)c1ccc(-n2cc(NC(=O)c3ccoc3)cn2)cc1	.	-3%	.	.	.	-1%
COc1ccc(NC(=O)c2ccc3c(=O)n4nc(Nc5cc(C)ccc5C)sc4nc3c2)cc1	.	-6%[7.34 µM]	?	21%[46.1 µM]	.	-15%[7.34 µM]
